From PubChem BioAssay (NCI) come the findings set out here.

Some test systems named below: NCI-H23 lung; NCI-H226 lung; NCI-H322M lung; HOP-62 NSCLC; NCI-H460 lung; NCI-H522 lung; A549/ATCC NSCLC; 786-0 renal; COLO 205 colon; DU-145 prostate.
Holding throughout (test): NCI-60 one-dose screen, 48 h (100 = growth as untreated, 0 = no growth, -100 = all killed)
Holding throughout (details): 10 µM

SMILES strings stand for the structures. About 83,000 compounds went through this panel and 20% of them were active in at least one assay; those are over-represented in the sample as a whole.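 Plates (96-well) were seeded with cells, treated with compound at one concentration, and incubated for 48 hours before percent growth was determined.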 Values without a mark were called inactive. Active and inactive are the calls of the source. The calls were made as follows: active = growth percent below 10; inactive = the rest.

Consider `COc1cc2c(cc1OCCCN1CCN(c3ncnc4ccccc34)CC1)N=CC1CCCN1C2=O` (configuration not stated), for which the growth with NCI-H23 lung is -8.7% (active); in the assay with NCI-H226 lung, -50.1% (active); with NCI-H322M lung, -3.85% (active); in the assay with HOP-62 NSCLC, 4.07% (active); with NCI-H460 lung, 8.4% (active); in the assay on NCI-H522 lung, -37.7% (active). In addition, the results for the growth in the assay on A549/ATCC NSCLC, with 786-0 renal and in the assay with COLO 205 colon were -2.44% (active), 7.51% (active) and -42% (active), respectively.

Consider `c1ccc([I+]c2ccccc2)cc1`, for which the growth was 55.6% in the assay on NCI-H23 lung; 65.5% in the assay with NCI-H226 lung; 72.8% with NCI-H322M lung; 53.3% with HOP-62 NSCLC; 86.5% in the assay with NCI-H460 lung; 64.7% in the assay with NCI-H522 lung. For the same compound, the growth in the assay on A549/ATCC NSCLC is 48.7%; in the assay on 786-0 renal it was 61%; with COLO 205 colon it was 55%; with DU-145 prostate it was 90%.

As for `O=C(CCCCC(=O)Nc1ccc2c(c1)/C(=C/c1ccc[nH]1)C(=O)N2)NO`, the growth was 106% in the assay on NCI-H23 lung; 91.1% in the assay with NCI-H226 lung; 64.1% in the assay with NCI-H322M lung; 94.3% with HOP-62 NSCLC; 97.6% in the assay on NCI-H460 lung; 49.4% in the assay with NCI-H522 lung. For the same compound, the growth is 95.6% with A549/ATCC NSCLC, 94.4% in the assay on 786-0 renal, 89% with COLO 205 colon and 91.2% in the assay on DU-145 prostate.

With `O=C(N/N=C\c1cc(Cl)ccc1[N+](=O)[O-])c1ccco1`, the growth in the assay with NCI-H23 lung was 98.2%; in the assay on NCI-H226 lung, 105%; in the assay on NCI-H322M lung it was 126%; in the assay with HOP-62 NSCLC, 110%; with NCI-H460 lung it was 101%; in the assay with NCI-H522 lung it was 97.2%. Also, the growth was 90.7% in the assay on A549/ATCC NSCLC, 95.6% in the assay with 786-0 renal, 139% in the assay on COLO 205 colon and 108% with DU-145 prostate.

On to `N#Cc1cc(-c2cc3ccccc3o2)oc1N`, for which the growth in the assay with NCI-H23 lung is 11.4%; with NCI-H226 lung, 17.4%; in the assay with NCI-H322M lung, 2.76% (active); in the assay with HOP-62 NSCLC, 20%; in the assay on NCI-H460 lung, 9.76% (active); in the assay with NCI-H522 lung it was -4.4% (active). The growth was -5.69% (active) with A549/ATCC NSCLC, 11.7% in the assay on 786-0 renal and 12.9% in the assay with COLO 205 colon.

Turning to `Cn1c(C(N)=O)cc2c1-c1nc(Nc3ccccc3)ncc1CCC2`, the growth with NCI-H23 lung is 52%; in the assay on NCI-H226 lung, 38.1%; in the assay on NCI-H322M lung, 46.6%; with HOP-62 NSCLC, 38.8%; with NCI-H460 lung, 37.6%; with NCI-H522 lung, 33.5%. For the same compound, the growth in the assay on A549/ATCC NSCLC is 31.1%; with 786-0 renal, 49.9%; in the assay with COLO 205 colon, 59.8%; with DU-145 prostate, 55.5%.

`COc1cc(-c2cc(/C=C3\C(=O)Nc4ccc(Cl)cc43)[nH]n2)cc(OC)c1OC`: the growth in the assay on NCI-H23 lung was 38.3%; in the assay with NCI-H226 lung it was 58.2%; in the assay with NCI-H322M lung it was 51.5%; in the assay on HOP-62 NSCLC, 44.6%; in the assay on NCI-H460 lung, 38%; in the assay with NCI-H522 lung, 20.2%. For the same compound, the growth was 40.4% in the assay with A549/ATCC NSCLC, 61.6% in the assay on 786-0 renal and 11.4% with COLO 205 colon.

As for `Cc1cc(N(CCCNc2ccnc3cc(Cl)ccc23)Cc2ccc3c(c2)OCO3)nc(N2CCOCC2)n1`, the growth in the assay on NCI-H23 lung was 50.9%; in the assay on NCI-H226 lung, 67.2%; with NCI-H322M lung it was 37.5%; with HOP-62 NSCLC it was 10.1%; with NCI-H460 lung it was 20.2%; in the assay on NCI-H522 lung, 8.51% (active). Further, the growth in the assay on A549/ATCC NSCLC was 28.7%; in the assay on 786-0 renal it was -20.4% (active); in the assay with COLO 205 colon it was -54% (active); in the assay on DU-145 prostate, 38%.

In the case of `O=S(=O)(NCCCNc1nccc(-c2c(-c3ccc(F)cc3)nc3sccn23)n1)c1ccc(F)cc1`, the growth in the assay on NCI-H23 lung is 56.2%; in the assay with NCI-H226 lung, 40%; in the assay on NCI-H322M lung it was 43.2%; with HOP-62 NSCLC, 74%; in the assay on NCI-H460 lung, 26.9%; in the assay on NCI-H522 lung, 36.4%. Besides, the growth in the assay on A549/ATCC NSCLC was 25.9%; in the assay with 786-0 renal, 59%; with COLO 205 colon, 21%; in the assay with DU-145 prostate it was 44.6%.

In the case of `Cc1nc2oc3ccccc3c(=O)c2cc1C(=O)NCc1ccccc1`, the growth with NCI-H23 lung was 85.9%; in the assay on NCI-H226 lung it was 105%; with NCI-H322M lung it was 76.2%; with HOP-62 NSCLC, 90.5%; in the assay with NCI-H460 lung it was 32.2%; in the assay on NCI-H522 lung, 86.4%. Moreover, the growth was 68.9% in the assay on A549/ATCC NSCLC, 61.5% in the assay with 786-0 renal, 39.9% in the assay with COLO 205 colon and 77% with DU-145 prostate.

In the case of `CCOC(=O)C(NC(=O)C(Cl)Cl)C(O)c1ccccc1` (configuration not stated), the growth in the assay with NCI-H23 lung was 102%; with NCI-H226 lung, 93.1%; in the assay with NCI-H322M lung it was 105%; in the assay on HOP-62 NSCLC it was 82.8%; with NCI-H460 lung it was 102%; in the assay with NCI-H522 lung, 122%. Moreover, the growth in the assay on A549/ATCC NSCLC was 117%; in the assay with 786-0 renal, 129%; with COLO 205 colon it was 126%; in the assay on DU-145 prostate it was 102%.

Turning to `O=C(Nc1cccc(Br)c1)c1cc(=O)[nH]c2ccccc12`, the growth was 103% in the assay with NCI-H23 lung; 82.9% in the assay with NCI-H226 lung; 94.2% in the assay on NCI-H322M lung; 64.3% with HOP-62 NSCLC; 105% with NCI-H460 lung; 86.7% with NCI-H522 lung. Also, the growth is 94.1% with A549/ATCC NSCLC, 103% with 786-0 renal, 85.1% in the assay on COLO 205 colon and 110% in the assay on DU-145 prostate.

For `CN1c2ccccc2[C@]2(Cc3ccccc3)Cc3ccccc3N[C@H]12`, the growth in the assay on NCI-H23 lung is 91.4%; with NCI-H226 lung it was 98.2%; in the assay with NCI-H322M lung it was 111%; in the assay with HOP-62 NSCLC it was 120%; in the assay with NCI-H460 lung it was 111%; with NCI-H522 lung, 71.7%. In addition, the growth is 109% in the assay with A549/ATCC NSCLC, 106% with 786-0 renal, 118% with COLO 205 colon and 115% with DU-145 prostate.

Turning to `O=C(Nc1cccc(-n2cc(-c3ccncc3)c(-c3ccc(O)c(Cl)c3)n2)c1)c1cccc(C(F)(F)F)c1`, the growth was 41.9% in the assay with NCI-H23 lung; 68% in the assay with NCI-H226 lung; 47% in the assay on NCI-H322M lung; 47.2% in the assay with HOP-62 NSCLC; 17.2% in the assay with NCI-H460 lung; 28.2% in the assay on NCI-H522 lung. Besides, the growth is 16.1% in the assay on A549/ATCC NSCLC, 21.4% in the assay with 786-0 renal, 98.8% in the assay with COLO 205 colon and 51.1% in the assay on DU-145 prostate.
